Inconclusive results are not listed. Active and inactive are the calls of the source. The call rests on the fitted dose curve; in most records, active means well fitted cell-killing curve with a large enough effect; inconclusive means small, poorly fitted or top-dose-only effect, or effect the other way; inactive means no such curve, though single readings can be large or run the other way.
Test: Quantitative highthroughput screen to assess conditional lethalithy of SEM cells grown in RPMI1640 with dialyzed fetal bovine serum (RPMI+ds) (AID 1963884); further: nearly all actives have a fitted effect of over 35% in size
Conditions: SEM B-ALL cells, RPMI+dialyzed FBS, CellTiter-Glo viability, 48 h; series mostly up to 45.8 µM
Outline: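 Each medium arm—HPLM with 10% dialyzed FBS, or RPMI1640 with 5 mM glucose and 10% untreated or dialyzed FBS—was screened against an 11-point, 3-fold compound titration for 48 h at 37 °C, with CellTiter-Glo luminescence as endpoint.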
With `NS(=O)(=O)OC[C@@H]1C[C@@H](n2ccc3c(N[C@H]4CCc5ccccc54)ncnc32)C[C@H]1O` the Potency was 1320 nM (active).
For `CCNC(=O)[C@H]1O[C@@H](n2cnc3c(N)nc(NCCc4ccc(CCC(=O)O)cc4)nc32)[C@H](O)[C@H]1O`, the Potency was “inactive”.
In the case of `CC(C)(C)OC(=O)N[C@H]1CCCCCC=C[C@@H]2C[C@@]2(C(=O)NS(=O)(=O)C2CC2)NC(=O)[C@@H]2C[C@@H](OC(=O)N3Cc4cccc(F)c4C3)CN2C1=O`, the Potency is reported as “inactive”.
In the case of `C=CC1=C(C(=O)O)N2C(=O)[C@@H](NC(=O)C(=NO)c3csc(N)n3)[C@H]2SC1`, the Potency is reported as “inactive”.
In the case of `O=C1Nc2ccc(I)cc2C1=Cc1cc(Br)c(O)c(Br)c1`, the Potency is reported as 18700 nM (active).
For `CC(=O)OCC(=O)[C@@]12N=C(C)O[C@H]1C[C@H]1[C@@H]3CCC4=CC(=O)C=C[C@]4(C)[C@@H]3[C@@H](O)C[C@@]12C`, the Potency was 20900 nM (active).
With `COC1=C2C[C@@H](C)C[C@H](OC)[C@@H](O)[C@@H](C)C=C(C)[C@H](OC(N)=O)[C@@H](OC)C=CC=C(C)C(=O)NC(=CC1=O)C2=O` the Potency was 7430 nM (active).
For `Cc1cc(CS(=O)(=O)c2ccccc2)cc(OCc2ccc(CN3CCC[C@H]3CO)cc2)c1`, the Potency was 526 nM (active).
In the case of `C=CCNC1=C2C[C@@H](C)C[C@H](OC)[C@@H](O)[C@@H](C)C=C(C)[C@H](OC(N)=O)[C@@H](OC)C=CC=C(C)C(=O)NC(=CC1=O)C2=O`, the Potency is reported as 332 nM (active).
For `CC(=O)[C@]1(O)Cc2c(O)c3c(c(O)c2[C@@H](O[C@H]2C[C@H](N)[C@@H](O)[C@H](C)O2)C1)C(=O)c1ccccc1C3=O`, the Potency was 1050 nM (active).
Potency means the concentration at half of the fitted maximal effect.
